# Test results published in PubChem BioAssay (NCI).
# About 83,000 compounds went through this panel and 20% of them were active in at least one assay; those are over-represented in the sample as a whole.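 Growth was measured after 48 h exposure to one concentration of compound in 96-well plates. Values under 10 count as active.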 Values without a mark were called inactive. Activity calls are given as the source filed them.
# Test system: HCT-15 colon
# Test: NCI-60 one-dose screen, 48 h (100 = growth as untreated, 0 = no growth, -100 = all killed)
# Conditions: 10 µM unless noted
row,Structure (SMILES),growth
1,CCN(CC)c1nc(SCC(=O)Nc2nc3ccc(C)cc3s2)nc(-c2ccccc2)c1C#N,83.8%
2,Cn1cc(-c2csc(-c3cccc(F)c3)n2)c2cccnc21,-43.3% [100 µM] (active)
3,CCN1CCN(c2cc(C)nc(NCc3cc(Nc4ccnc5cc(Cl)ccc45)ccc3F)n2)CC1,15.9%
4,CSc1n(Cc2ccc3ccccc3c2)c(C)c[n+]1Cc1ccc2ccccc2c1,24.4%
5,NC(=N\N=C/c1cccc([N+](=O)[O-])c1)/C(N)=N\N=C/c1cccc([N+](=O)[O-])c1,51.9%
6,COc1ccc(-c2csc(C3=C(O)CN(C(C)C)C3=N)n2)cc1OC,103%
7,COc1ccc(-c2ccc3c(c2)sc2nc(-c4ccc(F)cc4)cn23)cc1,74.9%
8,Cc1ccc(S(=O)(=O)NCC[C@@H]2C[C@H]2c2cc3ccccc3s2)cc1,101%
9,Cc1cccc(NC(=O)CSc2nc3ccccc3[nH]2)c1,104%
10,C[n+]1cc2cc(C(N)=O)[nH]c3c(=N)c(Cl)c(N)c1c23,42.1%
11,CCN(CC)CCCNc1ccc(Nc2ccc(OC)cc2)cc1,105%
12,O=C1C=C[C@]2(C[C@@H](c3cccc(C(F)(F)F)c3)O[C@@H](c3cccc(C(F)(F)F)c3)O2)O1,-33.8% (active)
13,Cc1nc2c(c(N3CCCc4ccccc43)n1)CCC2,4.84% (active)
14,Cc1cc(Cl)nc(NCc2cc(Nc3ccnc4cc(Cl)ccc34)ccc2F)n1,11.7%
15,COc1ccc(NC(=O)CSc2nnc(-c3cc(-c4ccc(S(N)(=O)=O)cc4)nc4ccccc34)n2-c2ccccc2)cc1,89%
16,COc1ccc(-c2nc3ccc4[nH]ncc4c3c3c2CCCC3)cc1B(O)O,34.4%
17,CC/C=C\C[C@H](O)C/C=C1/C(=O)C=C[C@@H]1C/C=C\CCCCO,2.31% (active)
18,O=C(/C=C/c1c(Cl)nc2sccn12)c1nccs1,99.3%
19,O=c1[nH]ccc2nc(N3CCC(O)CC3)nc(Nc3ccc(N4CCOCC4)cc3)c12,31.2%

row,Structure (SMILES),growth
1,COc1ccc2c(c1)CCCN2c1c2ccccc2nc2ccccc12,12.5%
2,COc1ccc(N=C(c2ccccc2)C2C(=O)c3ccccc3C2=O)cc1,67%
3,Cc1c(O)cc(-c2cnc(N/N=C\c3ccc(Cl)cc3)s2)c(O)c1C,85%
4,NS(=O)(=O)c1ccc(-n2nc(C(=O)N/N=C\c3ccc(F)cc3)cc2-c2ccc(Cl)cc2)cc1,98.4%
5,CCN1CCN(c2nc(C)cc(NCc3cc(Nc4ccnc5cc(Cl)ccc45)ccc3F)n2)CC1,-24.2% (active)
6,COc1ccc2[nH]c(O)c(/C=c3/cc4c(c(-c5ccc(F)c(OC)c5)n3)=Nc3ccccc3-4)c2c1,-24% (active)
7,CCCCCS(=O)(=O)Nc1ccc(C(=O)O)cc1,109%
8,CN(C)CC1C(=O)O[C@H]2[C@H]1CC/C(COC(=O)c1cc3ccccc3[nH]1)=C\CC[C@@]1(C)O[C@@H]21 (some centres undefined),-57.9% (active)
9,N#CC1=C(c2ccc(Br)cc2)NC(SCC(=O)c2ccc(Br)cc2)NC1=O (centres undefined),103%
10,O=c1c2c3c(sc2n2c(-c4cn(-c5ccccc5)nc4-c4ccc(Cl)cc4)nnc2n1Cc1ccccc1)CCCC3,104%
11,COc1cc(/C=C/C(=O)c2cccc(-n3cc(-c4ccccc4)[nH]c3=O)c2)ccc1O,22.2%
12,CCCCCCCCCOc1c(OC)cc(C2CC(=O)Nc3c2c(C)nn3-c2nc3ccccc3[nH]2)cc1OC (centres undefined),-30.8% (active)
13,Cc1ccc2c(c1)Sc1c(ccc3ccccc13)N2,32.3%
14,CC(C)(C)C(CCc1ccc(Cl)cc1)N1CCN(C2CCCCC2)CC1 (centres undefined),38.1%
15,COc1ccc(C2=NN(C(=O)c3cc(OC)c(OC)c(OC)c3)C(c3ccc(Cl)cc3)C2)cc1OC (centres undefined),9.3% (active)
16,Cc1cc(NCc2cc(Nc3ccnc4cc(Cl)ccc34)ccc2F)nc(N2CCSCC2)n1,1.94% (active)
17,N#Cc1c(-c2cccc(Cl)c2)cc(-c2cccc(F)c2)[nH]c1=O,90.2%
18,O=C(CSc1nnc(-c2ccc(NC(=O)c3cccnc3)cc2)o1)N[C@@H](Cc1ccc(O)cc1)C(=O)O,113%

# Test system: HT29 colon
# Test: as above
# Conditions: 10 µM unless noted
row,Structure (SMILES),growth
1,CCN(CC)c1nc(SCC(=O)Nc2nc3ccc(C)cc3s2)nc(-c2ccccc2)c1C#N,79.6%
2,Cn1cc(-c2csc(-c3cccc(F)c3)n2)c2cccnc21,-71.7% [100 µM] (active)
3,CCN1CCN(c2cc(C)nc(NCc3cc(Nc4ccnc5cc(Cl)ccc45)ccc3F)n2)CC1,-5.84% (active)
4,CSc1n(Cc2ccc3ccccc3c2)c(C)c[n+]1Cc1ccc2ccccc2c1,-11.2% (active)
5,NC(=N\N=C/c1cccc([N+](=O)[O-])c1)/C(N)=N\N=C/c1cccc([N+](=O)[O-])c1,99.3%
6,COc1ccc(-c2csc(C3=C(O)CN(C(C)C)C3=N)n2)cc1OC,102%
7,COc1ccc(-c2ccc3c(c2)sc2nc(-c4ccc(F)cc4)cn23)cc1,82.8%
8,Cc1ccc(S(=O)(=O)NCC[C@@H]2C[C@H]2c2cc3ccccc3s2)cc1,107%
9,Cc1cccc(NC(=O)CSc2nc3ccccc3[nH]2)c1,122%
10,C[n+]1cc2cc(C(N)=O)[nH]c3c(=N)c(Cl)c(N)c1c23,35.3%
11,CCN(CC)CCCNc1ccc(Nc2ccc(OC)cc2)cc1,67.5%
12,O=C1C=C[C@]2(C[C@@H](c3cccc(C(F)(F)F)c3)O[C@@H](c3cccc(C(F)(F)F)c3)O2)O1,-24.2% (active)
13,Cc1nc2c(c(N3CCCc4ccccc43)n1)CCC2,3.44% (active)
14,Cc1cc(Cl)nc(NCc2cc(Nc3ccnc4cc(Cl)ccc34)ccc2F)n1,9.26% (active)
15,COc1ccc(NC(=O)CSc2nnc(-c3cc(-c4ccc(S(N)(=O)=O)cc4)nc4ccccc34)n2-c2ccccc2)cc1,86.4%
16,COc1ccc(-c2nc3ccc4[nH]ncc4c3c3c2CCCC3)cc1B(O)O,67.2%
17,CC/C=C\C[C@H](O)C/C=C1/C(=O)C=C[C@@H]1C/C=C\CCCCO,-39% (active)
18,O=C(/C=C/c1c(Cl)nc2sccn12)c1nccs1,97.5%
19,O=c1[nH]ccc2nc(N3CCC(O)CC3)nc(Nc3ccc(N4CCOCC4)cc3)c12,23.2%

row,Structure (SMILES),growth
1,COc1ccc2c(c1)CCCN2c1c2ccccc2nc2ccccc12,8.43% (active)
2,COc1ccc(N=C(c2ccccc2)C2C(=O)c3ccccc3C2=O)cc1,79.5%
3,Cc1c(O)cc(-c2cnc(N/N=C\c3ccc(Cl)cc3)s2)c(O)c1C,101%
4,NS(=O)(=O)c1ccc(-n2nc(C(=O)N/N=C\c3ccc(F)cc3)cc2-c2ccc(Cl)cc2)cc1,118%
5,CCN1CCN(c2nc(C)cc(NCc3cc(Nc4ccnc5cc(Cl)ccc45)ccc3F)n2)CC1,-12.6% (active)
6,COc1ccc2[nH]c(O)c(/C=c3/cc4c(c(-c5ccc(F)c(OC)c5)n3)=Nc3ccccc3-4)c2c1,-78.5% (active)
7,CCCCCS(=O)(=O)Nc1ccc(C(=O)O)cc1,97.2%
8,CN(C)CC1C(=O)O[C@H]2[C@H]1CC/C(COC(=O)c1cc3ccccc3[nH]1)=C\CC[C@@]1(C)O[C@@H]21 (some centres undefined),-75.7% (active)
9,N#CC1=C(c2ccc(Br)cc2)NC(SCC(=O)c2ccc(Br)cc2)NC1=O (centres undefined),105%
10,O=c1c2c3c(sc2n2c(-c4cn(-c5ccccc5)nc4-c4ccc(Cl)cc4)nnc2n1Cc1ccccc1)CCCC3,113%
11,COc1cc(/C=C/C(=O)c2cccc(-n3cc(-c4ccccc4)[nH]c3=O)c2)ccc1O,44.5%
12,CCCCCCCCCOc1c(OC)cc(C2CC(=O)Nc3c2c(C)nn3-c2nc3ccccc3[nH]2)cc1OC (centres undefined),-37.9% (active)
13,Cc1ccc2c(c1)Sc1c(ccc3ccccc13)N2,73.3%
14,CC(C)(C)C(CCc1ccc(Cl)cc1)N1CCN(C2CCCCC2)CC1 (centres undefined),12.6%
15,COc1ccc(C2=NN(C(=O)c3cc(OC)c(OC)c(OC)c3)C(c3ccc(Cl)cc3)C2)cc1OC (centres undefined),15.2%
16,Cc1cc(NCc2cc(Nc3ccnc4cc(Cl)ccc34)ccc2F)nc(N2CCSCC2)n1,-27.3% (active)
17,N#Cc1c(-c2cccc(Cl)c2)cc(-c2cccc(F)c2)[nH]c1=O,107%
18,O=C(CSc1nnc(-c2ccc(NC(=O)c3cccnc3)cc2)o1)N[C@@H](Cc1ccc(O)cc1)C(=O)O,106%
